Inconclusive results are not listed. Unmarked numbers belong to inactive results. Calls of active or inactive are those of the source. The call rests on the fitted dose curve; in most records, active means well fitted inhibition curve with a large enough effect; inconclusive means small, poorly fitted or top-dose-only effect; inactive means flat fitted curve, though single readings scatter. Where a SMILES comes first, the peptide text is derived from it. The star is where a group is joined. AMC = Cc1cc(=O)oc2cc(N*)ccc12; Cbz = O=C(OCc1ccccc1)*
System: HaCat
Experiment: Cytotoxic Profiling of Annotated Libraries Using Quantitative High-Throughput Screening (AID 1296008); further: nearly all actives have a fitted effect of over 60% in size
Settings: Five cell lines viability, CellTiter-Glo ATP luminescence, 48-72 h; max response: stronger effect = lower value
Procedure, shortened: (§1)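 Cells exposed to compounds for 48 or 72 hr at 37 degrees Celsius. Viability read as ATP-coupled luminescence with CellTiter-Glo after 10 min at room temperature.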
On the % scale 0 is the no-effect control and ±100 the full control effect.

Row | SMILES | outcome | max response [%]
1 | CC1(C)CCC[C@]2(C)C1CC=C(CO)[C@H]2CC/C(=C/CO)CO (stereo partly drawn) | inactive | 
2 | C[C@@]1(C(=O)O)CCC[C@@]2(C)C3=CC[C@H]4C[C@@]3(CC[C@H]12)CC4(O)CO (stereo partly drawn) | inactive | 
3 | Cc1c(NC(=O)N2CCOCC2)ccc2c1c1ccccc1n2C(C)C | inactive | 
4 | CC[C@H]1OC(=O)[C@H](C)[C@@H](O[C@H]2C[C@@](C)(OC)[C@@H](O)[C@H](C)O2)C(C)[C@@H](O[C@@H]2O[C@H](C)C[C@H](N(C)C)[C@H]2O)[C@](C)(O)C[C@@H](C)CN(C)[C@H](C)[C@@H](O)[C@]1(C)O (stereo partly drawn) |  | -11.4
5 | CC(C)c1ccc2c(c1)C(O)CC1C(C)(CO)CCCC21C (stereo not drawn) | inactive | 
6 | O=C1C[C@@]2(C(=O)N1)C(=O)N(Cc1ccc(Br)cc1F)C(=O)c1cccn12 |  | -21
7 | CC(=O)OC12CC(C)C(OC(=O)c3ccccc3)C1/C=C(/C)C(OC(=O)c1ccccc1)CC(=O)C(C)(C)/C=C/C(C)C2=O (stereo not drawn) | inactive | 
8 | COC(=O)C(CC1(O)c2ccccc2N2C(=O)C(C)(C)N(O)C21)n1cnc2ccccc2c1=O (stereo not drawn) | inactive | 
9 | C=C1[C@@H]2CC[C@@]3(C)[C@H](c4ccoc4)OC(=O)C[C@]13O[C@H]1CC(=O)C(C)(C)[C@H](C(O)C(=O)OC)[C@]12C (stereo partly drawn) | inactive | 
10 | COC(=O)C1=COC(O[C@@H]2O[C@H](CO)[C@@H](O)[C@H](O)[C@H]2O)/C(=C\COC(=O)/C=C/c2ccccc2)C1CC(=O)OCCc1ccc(O)cc1 (stereo partly drawn) | inactive | 
11 | COc1cc(C(C)=O)ccc1O[C@@H]1O[C@H](CO[C@@H]2OC[C@@H](O)[C@H](O)[C@H]2O)[C@@H](O)[C@H](O)[C@H]1O |  | -2.37
12 | CC1(C)[C@@H]2CC=C(CO[C@@H]3O[C@H](CO[C@@H]4OC[C@H](O)[C@H](O)[C@H]4O)[C@@H](O)[C@H](O)[C@H]3O)[C@H]1C2 |  | -0.954
13 | CCC(C)/C=C(C)/C=C/C(=O)C1CCC(O)C(C)(O)C1=O (stereo not drawn) | inactive | 
14 | O=C(/C=C/c1ccc(O)c(O)c1)O[C@H]1[C@H](OC2CCCCC2O)O[C@H](CO)[C@@H](O)[C@@H]1O (stereo partly drawn) |  | -16.7
15 | C=C1CCC2C(C)(C)CC(O)CC2(C)C1CCC(C)CCOC(=O)CCC(=O)O (stereo not drawn) |  | -1.5
16 | O=C(O)CC(CCc1ccccc1)OC1OC(CO)C(O)C(O)C1O (stereo not drawn) | inactive | 
17 | CC(O)/C=C/C1(O)C(C)C(O)C(O[C@@H]2O[C@H](CO)[C@@H](O)[C@H](O)[C@H]2O)CC1(C)C (stereo partly drawn) | inactive | 
18 | CC1(C)CC[C@]2(C(=O)O[C@@H]3O[C@H](CO)[C@@H](O)[C@H](O)[C@H]3O)CC[C@]3(C)C(=CCC4[C@@]5(C)C[C@@H](O)[C@H](O)[C@@](C)(CO)C5[C@H](O)C[C@]43C)C2[C@@H]1O (stereo partly drawn) |  | 1.4
19 | CN1C(=O)N(c2cc(Cl)cc(Cl)c2)C(=O)[C@@]1(C)Cc1ccc(Br)cc1 |  | -27.7
20 | O=C(Nc1ccccc1)Nc1ccc(-c2ccc(C(=O)C3CCCC3C(=O)O)cc2)cc1 (stereo not drawn) | inactive | 
21 | C=C1C(O)CCC2(C)CC3(OC)OC(=O)C(C)=C3CC12 (stereo not drawn) | inactive | 
22 | O=C(O)c1ccnc2cc(C(OCC3CCC(F)(F)CC3)c3ccccc3Cl)[nH]c12 (stereo not drawn) |  | -20.6
23 | CCCCOc1nc(N)c2c(n1)N(Cc1cccc(CN3CCCC3)c1)CC(=O)N2 | inactive | 
24 | CC1CC=C2C1CC1(O)C(=O)CC2(C)C1(C)CO (stereo not drawn) |  | 4.08
25 | O=C(OCC1=CC(Cl)C(O)C(OC(=O)c2ccccc2)C1O)c1ccccc1 (stereo not drawn) | inactive | 
26 | O=C(OC1C=C(CO)C2C(OC3OC(CO)C(O)C(O)C3O)OC=CC12O)c1ccc(O)cc1 (stereo not drawn) | inactive | 
27 | CC(=O)c1ccc(O[C@@H]2O[C@H](CO[C@@H]3OC[C@@H](O)[C@H](O)[C@H]3O)[C@@H](O)[C@H](O)[C@H]2O)cc1 | inactive | 
28 | Cc1cc(=O)oc2cc(NC(=O)[C@H](CCC(=O)O)NC(=O)[C@H](CC(C)C)NC(=O)[C@H](CC(C)C)NC(=O)OCc3ccccc3)ccc12 (Cbz-Leu-Leu-Glu-{AMC}) | inactive | 
29 | Fc1ccccc1-c1nc2ccn(Cc3ccc(-c4ccc(C(F)(F)F)cc4C(F)(F)F)nn3)cc-2n1 | inactive | 

System: KB-3-1
Experiment: as above
Settings: Five cell lines viability, CellTiter-Glo ATP luminescence, 48-72 h; max response: stronger effect = lower value
Procedure, shortened: as §1

Row | SMILES | max response [%] | outcome
30 | O=C(/C=C/c1ccc(O)c(O)c1)O[C@@H]1[C@@H](O)[C@H](OC2CCCCC2O)O[C@H](CO)[C@H]1O (stereo partly drawn) | 9.07 | 
31 | COc1cc(C(CO)CO[C@@H]2O[C@H](CO)[C@@H](O)[C@H](O)[C@H]2O)ccc1O (stereo partly drawn) | 5.97 | 
32 | CC1(C)CC2C3=CCC4[C@@]5(C)CC[C@H](OC6OCC(O)C(OC7OC(CO)C(O)C(O)C7O)C6O)C(C)(C)C5CC[C@@]4(C)[C@]3(C)C[C@H](O)[C@@]2(CO)[C@H](OC(=O)c2ccccc2)C1 (stereo partly drawn) | -6.42 | 
33 | C=C[C@@]1(C)CCC2=C([C@H]1OC(C)=O)[C@H](OC(C)=O)CC1[C@](C)(C(=O)OC)CC[C@H](OC(C)=O)[C@]21C (stereo partly drawn) |  | inactive

From PubChem BioAssay (NCATS)
